Source: PubChem BioAssay AID449762 (Southern Research Specialized Biocontainment Screening …, 2010)
Several values for one entry are separate records, joined by “and”; a condition that tells them apart may be missing. Identical values can stand only once. In all, about 330,000 compounds went through this assay and about 1,900 (0.58%) were called active. Another 4% or so got no clear call; they are omitted. The list is a sample of the results. Results with a measured potency or affinity are listed apart. A number with no mark means an inactive call. Rule as the data show it: inconclusive = inhibition above about 70% without an active follow-up result; inactive = below that.

assay: M. tuberculosis growth inhibition, HTS (AID 449762);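 also: bacterial growth assessed after seven days of incubation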; conditions: M. tuberculosis H37Rv growth inhibition, 7H9 media; at 25 µM; stronger effect = higher value

SMILES | inhibition
CCOc1ccccc1-n1nnnc1SCC(=O)OC | 3.09%
Cc1cc(C)n2c(Br)c(CN3CCCC(C)C3)nc2n1 (centres undefined) | -0.64%
Clc1ccc(CN2C3=NCCN3c3ccccc32)cc1Cl | -11.7%
CCOc1cccc(-c2c(C(=O)N/N=C/c3sccc3C)nnn2-c2nonc2N)c1 | 3.18%
CCc1ccc(NC(=O)CSc2nc3ncc(Br)cc3[nH]2)cc1 | 49.8%
O=C(CSc1nc2ncccc2[nH]1)Nc1ccc2c(c1)OCO2 | -7.9%
N#Cc1ccccc1OCc1cccc(S(=O)(=O)N2CCOCC2)c1 | -6.86%
OCCN(CC#CC(O)(c1ccccc1)C1CCCC1)CCO (centres undefined) | 3.68%
Cn1c(CCn2ccccc2=O)nc2cc(NC(=O)COc3ccccc3)ccc21 | 0.17%
CCCC(=O)N1CCCC(c2nc(-c3cccc(OC)c3)no2)C1 (centres undefined) | -8.11%
COc1ccc(N2CCN(C(=O)c3ccc(Oc4ccc(C(F)(F)F)cn4)cc3)CC2)cc1 | 10.5%
O=C(c1ccc(Oc2ccc(C(F)(F)F)cn2)cc1)N1CCN(c2ccccc2)CC1 | 46.7%
Cc1ccc(S(=O)(=O)N2CCCCC2)cc1NC(=O)COC(=O)c1ccccc1F | -3.82%
CCOc1ccc(NC(=O)CN(C)C(=O)c2c(-c3ccccc3Cl)noc2C)cc1OCC | 1.46%
COc1ccccc1-n1cnnc1SCC(=O)Nc1cc(C)on1 | -1.02%
COC(=O)c1c(C(=O)OC)c2n(c1C)CCC2 | -2.13%
Cc1cc(C)c2ccc(C(=O)O)nc2c1O | -5.39%
Cc1cc(C)c2ccc(N)nc2c1O | -11.8%
CCOc1ccc2[nH]cc(C(=O)N3CCN(CC)CC3)c(=O)c2c1 | 5.18%
Cc1cccc(-c2noc(CCC(=O)Nc3ccc(C(N)=O)cc3)n2)c1 | 4.71%
COc1ccc(-c2noc(CCCC(=O)Nc3ccc(C(N)=O)cc3)n2)cc1 | -3.01%
Cc1ccc(C)c(S(=O)(=O)N2CCN(C(=O)CCc3c[nH]c4ccccc34)CC2)c1 | -3.94%
CSc1nsc(/C=C/Nc2ccc(C)cc2)c1C#N | 18.6%
CSc1nsc(/C=C/Nc2ccc(F)cc2F)c1C#N | 7.19%

SMILES | inhibition
O=c1c2cnn(-c3ccccc3)c2ncn1Cc1cccc(Cl)c1 | 0.84%
NNC(=O)COc1cccc(Oc2ccccc2)c1 | 7.98%
O=C(COc1ccccc1)Nc1ncccn1 | -7.9%
Cc1ccc2c(c1)C1(OCCCO1)C(=O)N2CC#N | -7.17%
O=S(=O)(Cc1cc(N2CCOCC2)nc(-c2ccccn2)n1)c1ccccc1 | 5.9%
Cc1nc(CSc2ccc(Cl)cc2)cc(N2CCOCC2)n1 | 0.76%
COc1c(C)cc(C(=O)C2CCCN(C(=O)c3cc(C)n(C)n3)C2)cc1C (centres undefined) | 5.63%
CCOC(=O)c1c(NC(=O)/C=C\C(=O)O)sc(C)c1-c1ccccc1 | -6.71%
CCOC(=O)c1c(NC(=O)CCN2CCOCC2)sc(C)c1-c1ccccc1 | 3.54%
COc1cc(/C=N/c2oc(C)c(C)c2C#N)cc(Br)c1O | 12%
COCCN(C(=O)COC(=O)CCC(=O)c1ccc(Cl)cc1)c1c(N)n(Cc2ccccc2)c(=O)[nH]c1=O | -11.3%
Cc1csc(NC(=O)CSc2ccc(-c3ccccc3)nn2)n1 | 1.71%
Cc1cc(NC(=O)CSc2ccc(-c3ccccc3)nn2)no1 | -8.31%
COCCNC(=O)c1noc2c1CCc1cc(OC)ccc1-2 | 3.34%
O=C(Nc1ccc(C(F)(F)F)cc1)c1ccc(NC(=O)C2CCCO2)cc1 (centres undefined) | -5.77%
Cc1cccc2sc(NNC(=O)C3=COCCO3)nc12 | 2.71%
CCOC(=O)N1CCN(C(=O)c2cccc(S(=O)(=O)Nc3ccc(Br)cc3)c2)CC1 | 8.88%
CC(NCC(O)COc1ccc2ccccc2c1)c1ccccc1 (centres undefined) | 9.15%
CCOC(=O)c1nn(-c2ccc(C)cc2)c(=O)cc1OCC(=O)Nc1ccc(OC)cc1 | 8.61%
COC(=O)C(C)n1nc(C)n(-c2ccc(C)cc2)c1=O (centres undefined) | -0.27%
Cc1cc(NC(=O)c2cncc(Br)c2)ccc1NC(=O)c1cc2ccccc2o1 | 6.1%
CCC(=O)Nc1ccc(NC(=O)c2ccc3ccccc3c2)cc1 | -4.7%
O=S1(=O)CCOC[C@H](c2ccccc2)N1Cc1ccccc1F | 1.26%
CNC(C)C#Cc1ccc2c(=O)c3cc(C)c(C)cc3oc2c1 (centres undefined) | 1.51%

SMILES | inhibition
CNC(C)C#Cc1ccc2c(=O)c3ccccc3oc2c1 (centres undefined) | 30%
CC(C)(C)OC(=O)C[C@@H]1C/C=C\C[C@@H](CC(=O)N(CCO)Cc2ccccc2)C(=O)NC[C@@H](c2ccccc2)OC1=O | 4.78%
CCCCN(C(=O)CC1CCCC1)c1c(N)n(CCCC)c(=O)[nH]c1=O | -14.4%
O=C(NCC1CCCO1)C1c2ccccc2Oc2ccccc21 (centres undefined) | -7.07%
Cc1ccc(N(CC(=O)N2CCc3ccccc3C2)S(C)(=O)=O)cc1 | -1.47%
COc1c(Cl)cnn(-c2ccccc2)c1=O | 6.51%
COc1cc(Cl)nn(-c2ccccc2)c1=O | -13.2%
Cn1c(=O)cc(OCC(=O)NCCCN2CCN(c3cccc(Cl)c3)CC2)c2ccccc21 | 1.78%
C=CCNc1nc(C(=O)OCC(=O)c2ccc(F)cc2)cs1 | -9.37%
CCN(C(=O)Cc1c(C(=O)O)n(C)c2ccccc12)c1cc(OC)ccc1OC | -7.09%
C/C=C(\C)C(=O)Nc1cccc(C2=NOC3(C2)C[C@@H](C(N)=O)N(C(=O)c2cc([N+](=O)[O-])cc([N+](=O)[O-])c2C)C3)c1 (some centres undefined) | -8.05%
C/C=C(/C)C(=O)Nc1cccc(C2=NOC3(C2)C[C@H](C(N)=O)N(C(=O)c2ccccc2)C3)c1 (some centres undefined) | -2.03%
COc1ccc(N2CC(C(=O)N3CCN(Cc4ccc5c(c4)OCO5)CC3)CC2=O)cc1 (centres undefined) | -6.83%
COc1ccc(/C=C2\CCCC3C2=NN(C(=O)CSc2ncn[nH]2)C3c2ccc(OC)cc2)cc1 (centres undefined) | 8.82%
O=c1cc(CNc2cc(C(F)(F)F)cc(C(F)(F)F)c2)nc2sccn12 | 3.54%
COC(=O)CN(c1ccc2c(c1)OCCO2)S(=O)(=O)c1ccccc1 | -5.06%
CC(=O)c1c(C)n(Cc2ccccc2)c2ccc(O)cc12 | -1.54%
COc1ccc2c(c1)c(C(C)=O)c(C)n2CCc1ccccc1 | -7.55%
Cn1cc(CNC(=O)c2cc(COc3ccc4c(c3)CCCC4)on2)cn1 | 7.16%
CN(C)c1oc(/C=C/c2ccccc2)nc1C#N | 2.83%
Cc1ccc(C(=O)NC(C)C2CCCO2)o1 (centres undefined) | -14.8%
Cc1ccc(S(=O)(=O)N2CCCCC2C(=O)N2CCN(C)CC2)cc1 (centres undefined) | -3.69%
CN(C)c1cccc(/C=C(\C#N)c2ccccc2)c1 | 11.4%
CC(C)(C=O)C1=CC(=O)c2ccccc2C1=O | -5.62%

SMILES | inhibition
CC1=CC(=O)c2ccccc2C1=O | -6.06% and 0.39%
COc1ccccc1-n1c(CNC(=O)c2ccco2)nnc1SCC(=O)Nc1cc(C)ccc1C | -9.93%
CCCCCCNc1nc(-c2ccc(OC)cc2)c(CCC(=O)O)s1 | 31%
COc1ccc(CCNc2ncnc3c2[nH]c2cc(OC)c(OC)cc23)cc1OC | -4.75%
Fc1ccc2[nH]c3c(NCCN4CCOCC4)ncnc3c2c1 | 1.25%
Cc1ccc2[nH]c3c(NCc4ccccc4)ncnc3c2c1 | 67.8%
COc1ccc(CNc2ncnc3c2[nH]c2ccccc23)cc1 | 59.2%
C=CCn1c(SCC(=O)c2c(N)n(CCC)c(=O)n(C)c2=O)nc2sc(CC)cc2c1=O | 0.69%
CSc1ccc(/C=C/C(=O)OCC(=O)c2ccc[nH]2)cc1 | 5.61%
O=C(O)CC(C(=O)NCc1ccccc1)C1CCCO1 (centres undefined) | -7.82%
COc1cc(NC(=O)c2cnc(N)o2)cc(C(=O)Nc2cccc(C(F)(F)F)c2)c1 | 2.04%
COc1cc(NC(=O)c2ccnnc2)cc(C(=O)Nc2cccc(C(F)(F)F)c2)c1 | 42.8%
Cc1ccc(C)c(N2CCN(S(=O)(=O)c3c(C)[nH]c(C)c3C(=O)N3CCCCC3)CC2)c1 | -4.36%
Cc1cc(C(=O)COc2ccccc2C(N)=O)c(C)n1C | -2.03%
Cc1cc(C(=O)COc2ccccc2C(N)=O)c(C)n1CC1CCCO1 (centres undefined) | -7.82%
O=C(O)/C=C\C(=O)Nc1ccccc1N1CCN(c2ccccc2)CC1 | -0.24%
O=C(CSc1nnc2c(n1)[nH]c1ccccc12)Nc1ccc2c(c1)OCO2 | 0.35%
COc1cc(CC(=O)N/N=C/c2ccc([N+](=O)[O-])cc2)c([N+](=O)[O-])cc1OC | 2.69%
CCSc1nnc(NC(=O)CCCOc2ccc(C)cc2)s1 | 1.29%
CCC(C)NC(=S)Nc1ccc(F)cc1 (centres undefined) | -4.81%
CCC(C)NS(=O)(=O)c1ccc(NS(C)(=O)=O)cc1 (centres undefined) | 4.07%
O=C(Cc1cccs1)NCc1cccc(CNC(=O)Cc2cccs2)c1 | 1.18%
